From PubChem
An excerpt weighted towards active compounds, which were near 12% of everything screened.
Pf growth 48h: inhibits P. falciparum growth in the first generation, 48 h | P. falciparum luciferase growth in erythrocytes, 48 h | Potency, µM (series often up to 28.7 µM), actives largely listed as inhibitors | 5.9% of 310,000 active | AID 504832
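Luminescence readout; reporter = integrated firefly luciferase in P. falciparum. RBC culture at 2% hematocrit, 0.1% parasitemia final, 37 C/5% CO2; decreased signal taken as growth inhibition.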
SARS PLpro yeast: inhibitors of SARS-CoV papain-like protease in yeast; Potency, µM (titrated, usually from 32.9 µM), most hits filed as activators; 0.19% of 330,000 active; S. cerevisiae expressing SARS-CoV PLpro, growth rescue; calls by dose curve; further: nearly all actives have a fitted effect of over 55% in size
HCV inh: blocks hepatitis C virus. Huh7.5.1 HCVcc-Cre infection, luciferase reporter, 44 h. Potency, µM (top dose mostly 41.8 µM), most hits filed as inhibitors. 3.4% of 340,000 active. AID 651820
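Antiviral activity was scored by luciferase reporter output from cells infected with HCVcc-Cre (~0.5 moi) in presence of compound, 44 h infection period, cells seeded 1,000/well 4 h prior.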
Pf growth 96h: P. falciparum growth inhibition at 96 hour, primary screen for plastid delayed-death inhibitors; P. falciparum luciferase reporter growth, 96 h; Potency, µM (top dose mostly 28.7 µM), actives largely listed as inhibitors; 6.9% of 320,000 active
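Parasite growth measured via integrated firefly luciferase reporter in P. falciparum. Infected erythrocytes at 2% hematocrit, 0.05% parasitemia final were treated 96 hours at 37 C under 5% CO2, and luminescence was read.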
AMA1 RON2 block: inhibitors of Plasmodium falciparum AMA1-RON2 interaction; AlphaScreen AMA1-biotinylated RON2 peptide binding; Potency, µM (top dose mostly 58.2 µM), hits mostly inhibitors; 0.2% of 360,000 active; further: nearly all actives have a fitted effect of over 45% in size
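AMA1 (3D7) with his tag at 25 nM final met compounds first, then biotinylated RON2 peptide at 25 nM; detection used donor plus acceptor beads, 10 µg/mL apiece, read by AlphaScreen after 30 min at room temperature.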
NS1 inh: inhibitors of influenza NS1 protein function. 0.4% of 270,000 active. AID 2326. Potency, µM (series often up to 46.1 µM); calls by dose curve; further: actives are rising curves; nearly all actives have a fitted effect of over 50% in size
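Recovery from NS1-induced slow growth read by OD600 in budding yeast switched to galactose assay medium (pH 6.0, -URA) at 1:100 dilution. Compound 23 nl per well; the matching strain lacking NS1 serves as control.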
Numbers stand for hits; – = inactive; ? = inconclusive; · = no result given; [ ] = remark or other dose. Unless noted, the call rests on the fitted dose curve; in most records, active means well fitted curve in the direction sought with a large enough effect; inconclusive means small, poorly fitted or top-dose-only effect, or another doubt; inactive means no such curve, though single readings can be large; an effect the other way counts as inactive or inconclusive.

SMILES	Pf growth 48h	SARS PLpro yeast	HCV inh	Pf growth 96h	AMA1 RON2 block	NS1 inh
O=C(Nc1ccc(S(=O)(=O)N2CCCCC2)cc1)c1ccc(CN2CCOCC2)cc1	?	–	2.82µM	–	–	–
O=C(COC(=O)c1ccc(S(=O)(=O)N2CCCCC2)cc1)Nc1ccccc1Cl	–	–	–	–	–	·
COc1ccc(Cn2c3nc4ccccc4nc3c3c(=O)n(Cc4ccco4)cnc32)cc1	9.28µM	–	?	–	·	8.91µM
COC(=O)c1ccc2c(=O)n(CCN3CCOCC3)c(SCC(=O)Nc3ccc(C)cc3)nc2c1	–	–	–	11.7µM	–	–
Cc1cc(=O)oc2cc(OCCCC[n+]3ccccc3)ccc12	5.2µM	–	–	?	–	–
COc1ccc(-c2noc(CCC(=O)Nc3ccc(C)c(C)c3)n2)cc1	–	–	?	·	–	–
COc1ccc(C(=O)OCC(=O)NC2CC2)cc1F	·	–	–	·	–	·
COc1cccc(-c2nn(C)c3sc(C(=O)N4CCN(c5ccccn5)CC4)cc23)c1	?	–	10µM	?	?	–
O=C(COC(=O)c1ccccn1)Nc1ccc(S(=O)(=O)N2CCOCC2)cc1	–	–	–	–	–	–
CCN(CC)S(=O)(=O)c1ccc(NC(=O)c2ccc(CN3CCOCC3)cc2)cc1	6.57µM	–	?	–	–	–
COc1ccc(C(CC(=O)c2ccc(C)cc2)Nc2ccc([N+](=O)[O-])cc2)cc1 (stereo unspecified)	–	–	13µM	?	–	–
Cc1ccc(NC(=O)Cc2ccc(Cl)c(Cl)c2)cc1S(=O)(=O)N(C)C	–	–	?	–	–	–
C=CCNC(=O)O/N=C/c1csc([N+](=O)[O-])c1	–	–	–	?	–	–
O=S(=O)(CCSc1nc2ccccc2s1)c1nc2ccccc2s1	11.7µM	–	?	–	–	–
CO[C@H]1C=CO[C@@]2(C)Oc3c(C)c(O)c4c(O)c(c(C=NN5CCN(C6CCCC6)CC5)c(O)c4c3C2=O)NC(=O)C(C)=CC=C[C@H](C)[C@H](O)[C@@H](C)[C@@H](O)[C@@H](C)[C@H](OC(C)=O)[C@@H]1C	·	–	·	·	·	·
CCCn1c(SCC(=O)NC2CCCCC2)nnc1-c1ccccn1	–	–	–	–	–	·
Cc1ccc(-c2noc(CCC(=O)Nc3ccc4c(c3)OCO4)n2)cc1	–	–	–	2.3µM	–	–
CCOC(=O)c1c(S(=O)(=O)NCC(=O)Nc2cccc(C)n2)c(C)n(C)c1C	–	?	–	–	–	–
CC(=O)Nc1ccc(S(=O)(=O)NC2(C(F)(F)F)NC(=O)N(c3ccc(C)cc3)C2=O)cc1 (stereo unspecified)	–	–	–	9.3µM	–	–
CCOC(=O)N1CCN(C(=O)C[C@@H]2C[C@@]3(C(=O)OC)CCCCC=C3N(CCc3ccc(OC)c(OC)c3)C2=O)CC1	·	·	·	·	–	·
CCCOc1ccc(/C(O)=C2/C(=O)C(=O)N(CCOC)C2c2cccnc2)cc1 (stereo unspecified)	1.04µM	–	·	?	·	–
CN(C(=O)COC(=O)CNC(=O)c1ccccc1F)C1CCCCC1	–	–	–	–	–	·
Cc1cc(C(=O)Nc2ccccc2)c2ccccc2n1	–	–	–	13µM	–	–
Cc1ccccc1N1C(=O)c2ccccc2C1O (stereo unspecified)	–[0.00184 µM]	–	–	?	–	–
CCOc1ccccc1CNC(=O)c1ccc(NC(=O)C2=CSCCO2)cc1	–	–	–	?	–	–
SMILES	Pf growth 48h	SARS PLpro yeast	HCV inh	Pf growth 96h	AMA1 RON2 block	NS1 inh
COc1ccc(-c2c(-c3cc(OC)cc(OC)c3)n(C)c3ccc(-c4ccc5[nH]ccc5c4)cc23)cc1	–	–	?	?	–	·
CC1(NC(=O)CCc2nc3sc4c(c3c(=O)[nH]2)CCCC4)CCS(=O)(=O)C1 (stereo unspecified)	–	–	?	?	–	·
CCCCc1cc(=O)oc2c(C)c(OCC(=O)NCC3CCC(C(=O)O)CC3)ccc12 (stereo unspecified)	–	–	–	10µM	–	–
O=C(c1ccc(NS(=O)(=O)c2cccc(C(F)(F)F)c2)cc1)N1CCCC1	–	–	–	10.4µM	–	–
CC1=CC(=C(C#N)C#N)C=C(C)N1Cc1ccc(Cl)cc1	2.1µM	–	–	–	–	·
O=C(CCCn1c(=O)[nH]c2ccsc2c1=O)Nc1ccc(F)cc1	–	–	–	–	–	·
COc1cccc(Oc2ccc(C(F)(F)F)cc2NC(=O)CCc2nc3ccccc3c(=O)[nH]2)c1	5.9µM	–	?	1.7µM	–	–
Cc1c(Cl)cccc1NC(=O)Nc1cc(C(C)(C)C)on1	10µM	–	10µM	?	–	–
Cc1ccc(C(=O)N/N=C\c2ccc([N+](=O)[O-])o2)cn1	3.7µM	–	?	1.9µM	–	–
CCCCN1C(=O)/C(=C/C=C2\Oc3ccccc3N2CC)SC1=S	–	–	–	–	–	–
Cc1cc(OCC(=O)Nc2ccc3c(c2)OCCO3)ccc1Cl	–	–	–	8.3µM	–	–
COc1ccccc1-c1cc(C(=O)NC2CCN(C)CC2)c2ccc(Cl)c(C)c2n1	9.3µM	–	–	?	–	–
CC1C/C(=N/Nc2ccc([N+](=O)[O-])cc2[N+](=O)[O-])CC(C)(C)C1 (stereo unspecified)	10.4µM	–	–	?	?	–
CC(C)(C)c1ccc2c(c1)N(CC(=O)N1CCCC1)C(=O)CO2	12µM	–	–	–	–	–
CC(C)C[C@H](NC(=O)c1nc[nH]c1C(=O)N(C)Cc1ccccc1)C(=O)OC(C)(C)C	?	–	–	7.4µM	–	–
CC(=O)c1ccc(N2CCN(C(=O)c3n[nH]c4ccccc34)CC2)cc1	?	–	–	–	–	·
CC(=O)NC1[C@H](O)C[C@@](O)(C(=O)O)O[C@H]1[C@H](O)[C@H](O)CO (stereo partly specified)	–	·	·	–	·	·
Cc1cccc(NC(=O)CN(c2ccc(C(C)C)cc2)S(=O)(=O)c2c(C)nn(C)c2C)n1	·	–	?	2.94µM	–	–
COc1ccc(-c2nnc(SCC(=O)NC(=O)Cc3ccccc3)n2C)cc1	–	–	–	–	–	·
CC1(C#CC[N+]2(C)CCCCC2)CCC2C(O1)c1ccccc1OC2(C)C (stereo unspecified)	11.7µM	–	–	3.7µM	–	–
O=C(OCc1c(F)cccc1Cl)c1cnc(Cl)c(Cl)c1	–	–	10µM	–	–	–
O=C(CN1C(=O)NC2(CCCCCCC2)C1=O)Nc1ccc(Br)cc1	–	–	32µM	–	–	·
O=C(CSc1nnc(-c2cccnc2)n1-c1ccc(SC(F)F)cc1)N1CCCc2ccccc21	?	–	–	10µM	–	–
Cc1cccnc1CN1CCN(C(=O)c2cc(COc3ccc4ncccc4c3)on2)CC1	–	–	4µM	?	–	–
O=C1OC(CC(=O)N(Cc2nnc(-c3ccccc3Cl)o2)C2CC2)c2ccccc21 (stereo unspecified)	?	–	–	–	–	·
Cc1cc(CN(C)C(=O)c2cc(COc3ccc4ncccc4c3)on2)on1	–	–	2.8µM	–	–	–
